According to ChEMBL document CHEMBL3433997, “St. Jude Leishmania screening dataset” (2016):

Experiments:
Format in all cases: functional
[1] = target: Solute carrier family 2, facilitated glucose transporter member 1 (Homo sapiens) (UniProt P11166); test: ST_JUDE_LEISH: Cytotoxicity at 2uM final concentration against transgenic Leishmania Mexicana promastigotes LmGLUT1 that are glucose transport deficient and complemented with the human glucose transporter GLUT1. Activity is measured by DNA content using SYBR green in vitro
[2] = target: Hexose transporter 1 (Plasmodium falciparum) (UniProt O97467); test: ST_JUDE_LEISH: Cytotoxicity at 2uM final concentration against transgenic Leishmania Mexicana promastigotes LmPfHT that are glucose transport deficient and complemented with the Plasmodium falciparum hexose transporter. Activity is measured by DNA content using SYBR green in vitro
[3] = target: Glucose transporter (Leishmania mexicana) (UniProt O61059); test: ST_JUDE_LEISH: Cytotoxicity at 2uM final concentration against transgenic Leishmania Mexicana promastigotes LmGT2 that are glucose transport deficient and complemented with the L. Mexicana glucose transporter 2. Activity is measured by DNA content using SYBR green in vitro

Sequence of Solute carrier family 2, facilitated glucose transporter member 1 (Homo sapiens) (P11166 whole entry): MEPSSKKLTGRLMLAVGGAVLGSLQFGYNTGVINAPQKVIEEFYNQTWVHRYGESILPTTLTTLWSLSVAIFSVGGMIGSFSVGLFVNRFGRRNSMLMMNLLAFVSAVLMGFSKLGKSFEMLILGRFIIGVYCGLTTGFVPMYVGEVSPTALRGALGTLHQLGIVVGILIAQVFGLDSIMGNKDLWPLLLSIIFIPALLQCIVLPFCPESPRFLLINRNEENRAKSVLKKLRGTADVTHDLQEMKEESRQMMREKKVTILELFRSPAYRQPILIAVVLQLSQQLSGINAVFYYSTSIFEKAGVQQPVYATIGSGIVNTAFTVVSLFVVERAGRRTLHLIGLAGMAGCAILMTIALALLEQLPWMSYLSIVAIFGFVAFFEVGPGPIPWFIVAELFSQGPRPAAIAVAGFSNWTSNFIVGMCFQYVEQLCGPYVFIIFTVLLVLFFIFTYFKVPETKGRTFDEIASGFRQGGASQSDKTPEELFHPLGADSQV

Row | Structure (SMILES) | inhibition [1] [%] | inhibition [2] [%] | inhibition [3] [%]
1 | CCCN(CCCCNC(=O)c1ccc(-c2cccnc2)cc1)C1CCc2c(O)cccc2C1 (stereo unspecified) | 3.63 | 2.13 | 3.11
2 | N#Cc1cc(C(=O)c2cc(Br)ccc2O)cn(-c2cc(Cl)cc(Cl)c2)c1=O | -3.11 | 0.39 | -3.61
3 | CC(=O)Nc1ccc(C(=O)Nc2cccc(-c3cccc(-c4nc5cc(F)ccc5[nH]4)c3)c2)cn1 | 7.97 | 10.8 | 3.74
4 | CCCCCCN1CCN(Cc2cccc(NC(=O)c3cc4ccccc4s3)c2)CC1 | 2.76 | 2.43 | 2.42
5 | CCn1cc(CN2CCCC(C(=O)Nc3ccc(-c4nc5ccccc5[nH]4)cc3)C2)cn1 (stereo unspecified) | 3.25 | 3.52 | 2.06
6 | Cc1cc(O)c(CN(C)Cc2ccc3c(c2)OCO3)cc1C(C)C | -0.84 | -1.41 | 0.04
7 | Clc1cc(Br)ccc1-c1ccc(CNCC2CCNCC2)o1 | 0.75 | -0.1 | 1.69
8 | CC(C)(C)OC(=O)C1CCCN(Cc2ccc(-c3cccc(-c4nc5ccccc5[nH]4)c3)cc2)C1 (stereo unspecified) | 3.21 | 3.25 | 0.78
9 | O=S(=O)(NCCN1CCCC1)c1ccc(-c2ccccc2CNC2Cc3ccccc3C2)cc1 | 66.1 | 67.7 | 50.5
10 | CC(C)C(=O)Nc1c(F)cc(F)cc1CCc1ccc(O)cc1 | 7.29 | 8.12 | 5.01
11 | CCCOc1ccc(CCCON2C(N)=NC(N)=NC2(C)C)cc1 | 7.95 | 13 | 6.99
12 | O=C(Nc1cccc(Cl)c1Cl)Nc1ccnc2ccccc12 | 7.59 | 7.42 | 5.95
13 | Cc1ccc(NC(=O)c2ccc(CN3CCCN(CCC(C)C)CC3)cc2)cc1F | 7.11 | 7.04 | 9.05
14 | O=C(Nc1ccnc2ccccc12)NC1CCN(Cc2ccccc2)CC1 | 3.42 | 3.28 | 3.89
15 | COc1cc2nc(SCCCC#N)n(C3CCCCCC3)c(=N)c2cc1OC | 7.27 | 5.84 | 2.84
16 | CCOC(=O)c1cc(Cl)ccc1OCCCON1C(=N)N=C(N)NC1(C)C | 1.75 | 3.52 | 3.08
17 | Cc1cc(N)c2cc(NC(=O)c3ccc4ccccc4c3)ccc2n1 | 3.68 | 4.64 | 3.57
18 | CCCc1cc(NC2CCN(C)CC2)nc(Nc2ccc(F)cc2)n1 | 10 | 6.83 | 5.22
19 | COc1cccc(NC(=O)c2nc(N3CCN(c4ccncc4)CC3)ccc2Cl)c1 | -1.23 | 1.65 | 0.29
20 | Cc1cc(N2CCCC2)nc(Nc2ccc(NC(=O)Cc3ccccc3)cc2)n1 | 88.4 | 95.2 | 72.3
21 | CCOC(=O)c1c(CNc2ccncc2)n(C)c2cc(Br)c(OC(C)=O)cc12 | -0.11 | 2.99 | 1.88
22 | Cc1cc(OCCCN2CCC(NS(=O)(=O)c3cc(Br)c(Cl)s3)CC2)c2ccccc2n1 | -1.11 | -0.46 | -0.25
23 | Cc1ccccc1C1CCN(c2ccc(NC(=O)c3ccc(Cl)nc3)cc2)CC1 | 3.34 | -3.74 | 3.84
24 | O=C(c1cc2cccc([N+](=O)[O-])c2[nH]1)N1CCC(CCN2CCC(c3c[nH]c4ccccc34)CC2)CC1 | 1.52 | 12.8 | 2.6

Row | Structure (SMILES) | inhibition [1] [%] | inhibition [2] [%] | inhibition [3] [%]
25 | Cc1cnc(-c2ccc(NC(=O)N3CCc4cc5nccc(N6CCN7CCC[C@H]7C6)c5cc43)c3ccccc23)o1 | 3.29 | 3.79 | 4.04
26 | COc1cc(C(=O)N2CCOC(CCN3CCC4c5ccccc5CC43)(c3ccc(Cl)c(Cl)c3)C2)cc(OC)c1OC (stereo unspecified) | 3.86 | -2.68 | 9.19
27 | COc1ccc2nccc([C@@H](O)CN3CCC(NC(=O)c4ccc(CN5CCN(c6cccc(C)c6)CC5C)cc4)CC3)c2c1 (stereo partly specified) | 4.12 | 1.46 | -3.5
28 | Cc1cc(NCCc2ccccc2)nc(NC(=N)Nc2cccc([N+](=O)[O-])c2)n1 | 11.1 | 10.5 | 5.24
29 | NC(Cc1cccc(I)c1)C(=O)NCC1CCCO1 (stereo unspecified) | 1.94 | 0.37 | 0.96
30 | c1cc2c3c(cccc3c1)NC(CCCCCCCCC1=Nc3cccc4cccc(c34)N1)=N2 | 2.66 | 1.67 | 2.28
31 | CCOc1ccc(-c2nonc2NC(=O)c2ccccc2F)cc1OCC | -0.17 | 1 | 1.47
32 | c1ccc(Oc2ccc(Nc3ccnc(Nc4ccc5cn[nH]c5c4)n3)cc2)cc1 | 3.91 | 3.81 | 1.54
33 | N=C(NCCCc1ccccc1)c1cccc(C(=N)NCCCc2ccccc2)n1 | -0.39 | -1.1 | -0.17
34 | COc1ccc2nccc(N3CCC(CCNCc4cc5c(cn4)OCCO5)CC3)c2c1 | 7.15 | 8 | 4.48
35 | CN(C)C1CCN(Cc2ccc(N3CCN(Cc4cccc5[nH]ccc45)CC3)nc2)CC1 | 2.41 | 1.46 | 2.99
36 | CCn1ccc2c(N3CCCS3(=O)=O)cc(C(=O)N[C@@H](Cc3ccccc3)[C@H](O)CNC(C)(C)c3cccc(OC)c3)cc21 | 0.43 | 2.4 | 1.49
37 | CN(C)CC(=O)Nc1ccc(Nc2nccc(NCC(O)c3ccccc3)n2)cc1 (stereo unspecified) | 1.63 | 2.79 | 0.21
38 | O=C(/C=C/c1ccc(I)cc1)NCCCCCN1CCC(c2c[nH]c3ccc(O)cc23)CC1 | 1.49 | 1.64 | 1.49
39 | Cc1cc2ccc(/C=C/C(=O)NC3CCC(CCN4CCc5ccc(C#N)cc5CC4)CC3)cc2[nH]1 (stereo unspecified) | 4.47 | 5.55 | 2.92
40 | COc1cccc(CNC(=O)c2cc(CNCc3ccccc3)ccc2-c2cccc(CNCc3ccc(-c4ccccc4)cc3)c2)c1 | 3.83 | 4.88 | 6.21
41 | CCN(CC)CCCC(C)Nc1ccnc2cc(Cl)ccc12 (stereo unspecified) | 1.44 | 1.5 | 1.51
42 | COc1ccccc1CCNc1nc(C)cc(NCCC(=O)Nc2ccccc2)n1 | 1.82 | 2.34 | 1.43
43 | C=CCOC(=O)N1CCC(CNCc2cccc(-c3ccc(-c4nc5cccc(C)c5[nH]4)cc3)c2)C1 (stereo unspecified) | 6.3 | 8.62 | 9.02
44 | COc1cc2nc(N3CCC(CNC(=O)c4ccc(-c5ccc(C(=O)N(C)C)cc5)cc4)CC3)nc(N)c2cc1OC | 1.96 | 0.11 | 1.75
45 | O=C(Nc1ccc(-c2ccc(-c3nc4cc(C(F)(F)F)ccc4[nH]3)s2)cc1)c1c[nH]cn1 | 3.09 | 7.24 | 8.27
46 | Cn1nc(-c2ccccc2F)c2cc(C(=O)Nc3cccnc3)sc21 | 3.76 | 2.08 | 2.9
47 | COc1cc2nc(N3CCC(CNC(=O)c4ccc(-c5ccc(-c6noc(C)n6)cc5C)cc4)CC3)nc(N)c2cc1OC | 8.2 | 7.8 | 5.29
48 | CN(C)C(=S)N/N=C1/C(=O)Nc2ccc(OC(F)(F)F)cc21 | 1.94 | 1.64 | 0.75

Row | Structure (SMILES) | inhibition [1] [%] | inhibition [2] [%] | inhibition [3] [%]
49 | O=C(N[C@@H](Cc1ccccc1)C(=O)NC1CCCc2ccccc21)c1ccc(O)c(-c2cccc(C(F)(F)F)c2)c1 (stereo partly specified) | -3.38 | -1.1 | -1.61
50 | COc1cc(Cc2cnc(N)nc2N)c2c(c1OC)OC(C)C=C2 (stereo unspecified) | 1.59 | 2.39 | 2.25
51 | COc1ccc2nc3cc(Cl)ccc3c(NCCCCN)c2c1 | 2.17 | 1.49 | 0.04
52 | C=C1C(C(=O)OCC)=CN(CC)c2cc(O[C@H]3CCN(C(=O)OC(C)(C)C)C3)ccc21 | 2.71 | 2.53 | -2.32
53 | COc1ccc(C(=O)N2CCC3(CC2)C(=O)N(CC(=O)NCC2CCCCC2)CN3c2ccccc2)cc1 | 3.99 | 4.58 | 3.35
54 | Cc1cccc2nc(-c3cccc(-c4cccc(CNCCNC(=O)c5ccnn5C)c4)c3)[nH]c12 | -1.89 | -1.71 | -2.41
55 | Cc1noc(-c2ccc(NC[C@@H](C)NC[C@H](O)c3cccc(Cl)c3)cc2)n1 | 3.79 | 3.1 | 4.26
56 | COc1ccc(OC)c2c1CCN(C)C2Cc1cccc2ccccc12 (stereo unspecified) | 3.52 | 3.87 | 1.61
57 | Cc1cc(N[C@@H](Cc2ccccc2)C(=O)NCc2cccc(F)c2)nc(NCCc2cccnc2)n1 | 10.4 | 12.9 | 12.3
58 | CC(C)C[C@H]1C(=O)N[C@H](C2Cc3ccccc3C2)C(=O)N1[C@@H](C(=O)Nc1ccccc1OCc1ccccc1)c1ccc(F)cc1F | 0.86 | -0.17 | -0.16
59 | Cc1cccc2nc(-c3cccc(-c4cccc(NC(=O)c5cccnc5)c4)c3)[nH]c12 | 2.26 | -0.15 | -3.86
60 | CC(C)C1=CC(=NOS(=O)(=O)c2ccccc2)C=C(C(C)C)C1=O | 0.62 | 4.11 | -0.38
61 | O=C(Nc1ccc(Cl)cc1)Nc1cccc(-c2ccc(-c3nc4ccccc4[nH]3)cc2)c1 | 2.09 | 1.83 | 1.94
62 | C[C@@]12C[C@@H](Nc3nc(NCCc4ccc(O)cc4)nc(N4CCNCC4)n3)C[C@@H](C1)c1cccc(Cl)c1O2 | -1.38 | -1.84 | 2.14
63 | CC1(C)N=C(N)N=C(N)N1OCc1cccc(C#N)c1 | 2.81 | 0.82 | 1.5
64 | O=C(Nc1ccc2c(c1)OCO2)c1cc(-c2cccnc2)cnc1NCc1ccc2c(c1)OCO2 | 0.99 | 0.19 | 2.1
65 | CCOc1cc(Cl)c(C(C)NC(=O)c2ccccc2)cc1OCC (stereo unspecified) | 1.69 | 3.65 | 3.01
66 | CCC(=C(CC)c1ccc(O)c(CNC2CCCCC2)c1)c1ccc(O)c(CNC2CCCCC2)c1 | 23.6 | 8.98 | -1.26
67 | Cc1c(Cc2ccccc2)c(=O)oc2c(C)c3c(cc12)CN(CC(C)c1ccccc1)CO3 (stereo unspecified) | 4.3 | 4.73 | 5.8
68 | Cc1cc(N(CCO)CCCN2CCCCC2)nc(Nc2ccc(Cl)cc2)n1 | 1.77 | 1.35 | 2.41
69 | Cn1c(Sc2ncnc3sccc23)nc2ccccc21 | 2.32 | 2.23 | 2.32
70 | COc1ccc2cc(-c3nc(-c4c(Cl)cccc4Cl)[nH]c3-c3ccnc(NCCCN4CCCCC4C)c3)ccc2c1 (stereo unspecified) | 0.59 | -0.07 | 0.19
71 | Cc1cccc2nc(-c3ccc(-c4ccc(CNCCCNS(C)(=O)=O)cc4)s3)[nH]c12 | 7.9 | 8.05 | 6.95
72 | COc1ccc(CNC(=O)NC2CCN(c3ccnc(Nc4ccc(F)cc4)n3)C2)cc1 (stereo unspecified) | 7.84 | 5.37 | 7.65
